In PubChem BioAssay (Tox21) one finds Potency data, which are given here for 31 compounds.

Values joined by “and” are separate entries in the source; they are usually repeats but may differ in a detail not shown here. Equal values may be shown once. The source holds several records for some structures; these can differ, active in one and inactive in another. Active and inactive are the calls of the source. Unless noted, the call rests on the fitted dose curve; in most records, active means well fitted curve in the direction sought with a large enough effect in the repeat runs; inconclusive means weak or mixed curves; inactive means no such curve, though single readings can be large; an effect the other way counts as inactive or inconclusive. Residues, ends and D or L forms follow the SMILES beside them.

A short description of test [1]: qHTS assay to identify small molecule antagonists of the thyroid receptor (TR) signaling pathway - cell viability counter screen (AID 743064). Further: nearly all actives have a fitted effect of over 50% in size. Further: potency means the concentration at half of the fitted maximal effect. Summed up: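 CellTiter-Fluor readout, 30 min at 37 °C/5% CO2, following 23.5 h incubation of GH3.TRE-Luc cells with test compound and 1 nM T3 (final).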
The test system of test [2] is thyroid hormone receptor (rat, GH3 cells). In words: qHTS assay to identify small molecule agonists of the thyroid receptor (TR) signaling pathway (AID 743066; calls by dose curve; further: potency means the concentration at half of the fitted maximal effect).
For test [3], the target named is Estrogen receptor (Homo sapiens) (UniProt P03372). Put plainly: qHTS assay to identify small molecule antagonists of the estrogen receptor alpha (ER-alpha) signaling pathway (AID 743069; active means well fitted curve in the direction sought with a large enough effect in the signal ratio in the repeat runs, not every such curve was filed as active; inconclusive means weak or mixed curves, or effect the other way; inactive means no such curve, though single readings can be large or run the other way; the % refers to the signal ratio; further: potency means the concentration at half of the fitted maximal effect). Summed up: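 Compound effects are measured against 17beta-estradiol stimulation in HEK293 cells with a UAS-controlled beta-lactamase reporter for ER-alpha. Exposure lasts 18 hr at 37C; LiveBLAzer B/G FRET substrate follows for 2 hr at room temperature.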
Estrogen receptor (Homo sapiens), sequence (P03372 whole entry, looked up): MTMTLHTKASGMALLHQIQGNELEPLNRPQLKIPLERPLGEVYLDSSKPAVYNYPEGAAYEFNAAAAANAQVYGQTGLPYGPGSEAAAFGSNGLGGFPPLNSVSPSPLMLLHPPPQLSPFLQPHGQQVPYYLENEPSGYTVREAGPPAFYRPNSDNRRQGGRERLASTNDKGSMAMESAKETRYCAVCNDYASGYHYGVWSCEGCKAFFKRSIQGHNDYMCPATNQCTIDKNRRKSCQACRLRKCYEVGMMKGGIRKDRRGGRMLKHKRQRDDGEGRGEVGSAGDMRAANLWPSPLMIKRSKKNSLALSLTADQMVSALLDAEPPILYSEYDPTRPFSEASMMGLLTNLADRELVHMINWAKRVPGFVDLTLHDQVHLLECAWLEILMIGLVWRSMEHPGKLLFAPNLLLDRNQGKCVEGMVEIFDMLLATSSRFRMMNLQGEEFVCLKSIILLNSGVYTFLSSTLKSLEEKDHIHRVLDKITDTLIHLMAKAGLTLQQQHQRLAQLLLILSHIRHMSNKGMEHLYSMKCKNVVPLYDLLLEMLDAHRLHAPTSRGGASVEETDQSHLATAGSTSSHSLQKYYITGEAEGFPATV

The nature of test [4]: qHTS assay to identify small molecule antagonists of the estrogen receptor alpha (ER-alpha) signaling pathway - cell viability counter screen (AID 743074; calls by dose curve;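 further: HEK293 cells carrying ER-alpha-UAS-bla reporter stimulated with 17beta-estradiol; nearly all actives have a fitted effect of over 45% in size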).
The target of test [5] is Estrogen receptor (Homo sapiens) (UniProt P03372). Put plainly: qHTS assay to identify small molecule agonists of the estrogen receptor alpha (ER-alpha) signaling pathway (AID 743075; calls by dose curve; further: potency means the concentration at half of the fitted maximal effect).
For test [6] the target is unchanged. In words: qHTS assay to identify small molecule agonists of the estrogen receptor alpha (ER-alpha) signaling pathway using the BG1 cell line (AID 743079). Further: nearly all actives have a fitted effect of over 20% in size. Further: potency means the concentration at half of the fitted maximal effect.
Test [7] can be described thus: qHTS assay to identify small molecule antagonists of the estrogen receptor alpha (ER-alpha) signaling pathway using the BG1 cell line - cell viability counter screen (AID 743081).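 Further: compound given together with 17beta-estradiol as the ER stimulus; nearly all actives have a fitted effect of over 45% in size.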 Further: potency means the concentration at half of the fitted maximal effect.
In test [8] the target is Aromatase (Homo sapiens) (UniProt P11511). Put plainly: qHTS assay to identify aromatase inhibitors (AID 743083). Further: nearly all actives have a fitted effect of over 55% in size. Further: potency means the concentration at half of the fitted maximal effect.
Aromatase (Homo sapiens), sequence (P11511 whole entry, looked up): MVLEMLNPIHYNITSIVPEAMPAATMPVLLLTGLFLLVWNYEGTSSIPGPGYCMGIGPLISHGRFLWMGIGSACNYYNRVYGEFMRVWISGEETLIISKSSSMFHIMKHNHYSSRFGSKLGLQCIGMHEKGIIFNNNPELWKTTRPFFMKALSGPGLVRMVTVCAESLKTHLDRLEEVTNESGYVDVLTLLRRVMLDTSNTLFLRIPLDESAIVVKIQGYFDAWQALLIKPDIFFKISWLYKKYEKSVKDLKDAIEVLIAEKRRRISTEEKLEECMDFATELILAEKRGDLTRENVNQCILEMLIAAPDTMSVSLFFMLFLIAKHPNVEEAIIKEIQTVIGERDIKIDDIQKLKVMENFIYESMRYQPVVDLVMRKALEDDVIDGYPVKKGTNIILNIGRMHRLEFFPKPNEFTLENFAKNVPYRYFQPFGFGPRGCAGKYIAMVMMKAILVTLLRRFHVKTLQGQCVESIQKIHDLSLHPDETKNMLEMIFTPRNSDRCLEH
Test [9] in a line: qHTS assay to identify small molecule antagonists of the thyroid receptor (TR) signaling pathway (AID 743065). Further: series mostly up to about 70 µM; nearly all actives have a fitted effect of over 55% in size. In outline: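 Antagonism measured as loss of luciferase signal in GH3 cells stably carrying a TRE-luciferase reporter, co-treated with compound and T3 (1 nM final) for 23.5 h at 37 C. Viability was read in the same well by CellTiter-Fluor.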
A short description of test [10]: qHTS assay to identify small molecule antagonists of the estrogen receptor alpha (ER-alpha) signaling pathway using the BG1 cell line (AID 743080; calls by dose curve;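 further: BG1 cells stimulated with 17beta-estradiol alongside compound; series mostly up to about 70 µM; nearly all actives have a fitted effect of over 25% in size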). Summed up: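 Readout is ONE-Glo luminescence, taken 30 min at room temperature after reagent addition, preceded by a CellTiter-Fluor viability read; BG1-Luc-4E2 cells had received compound and 17beta-estradiol for 21.5 h at 37 C.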

`COc1ccc2[nH]cc(CCNC(C)=O)c2c1`: the Potency entry in [1], in [2], in [3], in [4], in test [5] and in [7] was “inactive” each time. Also, in [8], the Potency entry is “inactive”. Also, the Potency result in test [6] was “inactive and 55.3 µM (active)”.

In the case of `NNC(=O)c1ccncc1`, the Potency result in test [1], in test [2], in [3], in test [4], in test [5] and in test [6] was “inactive” each time. The Potency result in [7] and in test [8] was “inactive” each time.

Consider `O=C(C1CCCCC1)N1CC(=O)N2CCc3ccccc3C2C1` (stereo not given), for which the Potency entry in [1], in test [9], in test [2], in [4], in test [7] and in test [8] was “inactive” throughout.

`CC1(C)[C@@H]2CC[C@@]1(C)C(=O)C2`: the Potency result in test [1], in [9], in test [2], in test [3], in [4] and in test [5] was “inactive” in each case. Also, the Potency entry in test [6], in test [7] and in test [8] was “inactive” each time.

For the compound `Cc1cc(=O)n(-c2ccccc2)n1C`, the Potency result in [1], in test [9], in [2], in test [3], in [4] and in test [5] was “inactive” in each case. Besides, the Potency result in test [6], in [7] and in [8] was “inactive” throughout.

For `O=C1CN(/N=C/c2ccc([N+](=O)[O-])o2)C(=O)N1`, the Potency is 60.9 µM (active) and 68.6 µM (active) in [1]; 49 µM [inconclusive] (active) in [3]; 2.39 µM [inconclusive] (active) and inactive in test [5]; 531 nM (active) and inactive in [6]; 43.1 µM (active) in test [7]; 26.6 µM (active) and 43.1 µM (active) in [8]. Moreover, the Potency entry in test [9], in test [2] and in [4] was “inactive” each time.

As for `CC(O)C(=O)O` (stereo not given), the Potency result in [1], in [2], in test [3], in test [4], in test [5] and in test [6] was “inactive” in each case. The Potency entry in test [7] and in [8] was “inactive” throughout.

As to `Cn1c(=O)c2[nH]cnc2n(C)c1=O`, the Potency result in test [1], in test [9], in test [3], in [4], in test [5] and in test [6] was “inactive” in each case. The Potency entry in [7] and in test [8] was “inactive” in each case. Besides, the Potency result in test [2] was “inactive and 30.6 µM (active)”.

Turning to `NC(N)=NC(=O)c1nc(Cl)c(N)nc1N`, the Potency entry in test [1], in test [2], in test [3], in test [4], in test [5] and in test [6] was “inactive” throughout. Besides, the Potency entry in test [7] and in test [8] was “inactive” each time.

As to `O=c1cc[nH]c(=S)[nH]1`, the Potency result in [1], in test [2], in test [3], in [4], in test [5] and in test [6] was “inactive” each time. The Potency result in test [7] and in [8] was “inactive” in each case.

Consider `CCCC(CCC)C(=O)O`, for which the Potency result in test [1], in test [2], in test [3], in test [4], in test [5] and in test [6] was “inactive” in each case. For the same compound, the Potency entry in test [7] and in [8] was “inactive” each time.

As to `Cc1cn([C@H]2C[C@H](N=[N+]=[N-])[C@@H](CO)O2)c(=O)[nH]c1=O`, the Potency result in test [1], in test [2], in [3], in test [4], in test [5] and in test [7] was “inactive” each time. The Potency result in test [8] was “inactive”. The Potency result in test [6] is “inactive and 17.7 µM (active)”.

For the compound `COC(=O)[C@H](Cc1ccccc1)NC(=O)[C@@H](N)CC(=O)O` (H-Asp-Phe-OMe), the Potency result in test [1], in test [2], in [3], in test [4], in [5] and in test [6] was “inactive” throughout. The Potency result in test [7] and in test [8] was “inactive” each time.

As for `CCCC(O)C(CC)CO` (stereo not given), the Potency result in [1], in [9], in [2], in test [3], in test [4] and in test [5] was “inactive” in each case. For the same compound, the Potency entry in test [6], in test [7] and in [8] was “inactive” throughout.

Turning to `CCC1(c2ccccc2)C(=O)NCNC1=O`, the Potency entry in test [1], in [9], in [2], in [4], in [7] and in test [8] was “inactive” in each case.

Turning to `O=C(O)c1[nH]n(-c2ccc(S(=O)(=O)O)cc2)c(=O)c1N=Nc1ccc(S(=O)(=O)O)cc1`, the Potency in test [1] was 54.6 µM (active) and 50.9 µM (active); in test [7], “inactive and 54.6 µM (active) and 64.1 µM (active)”. In addition, the Potency entry in test [9], in [2], in test [3], in test [4], in test [5] and in test [6] was “inactive” each time. In addition, the Potency result in [8] is “inactive”.

Turning to `NS(=O)(=O)c1cc(C(=O)O)c(NCc2ccco2)cc1Cl`, the Potency entry in [1], in [2], in [3], in [4], in test [5] and in test [7] was “inactive” in each case. Further, the Potency in test [6] is 15 µM (active).

Consider `CCCN(CCC)S(=O)(=O)c1ccc(C(=O)O)cc1`, for which the Potency result in test [1], in test [9], in test [2], in test [4], in [7] and in [8] was “inactive” in each case.

For `c1ccc2[nH]ccc2c1`, the Potency result in test [1], in test [9], in test [2], in test [4], in [7] and in test [8] was “inactive” throughout.

With `CCCNC(=O)NS(=O)(=O)c1ccc(Cl)cc1`, the Potency result in [1], in test [9], in test [2], in test [3], in [4] and in [5] was “inactive” in each case. Also, the Potency result in test [6], in test [7] and in [8] was “inactive” throughout.

For the compound `O=C(O)CCC(=O)O`, the Potency result in test [1], in [2], in [3], in [4], in test [5] and in test [6] was “inactive” each time. Besides, the Potency result in test [10], in test [7] and in test [8] was “inactive” each time.

For `CCCCC1C(=O)N(c2ccccc2)N(c2ccccc2)C1=O`, the Potency result in [1], in [2], in [3], in test [4], in test [5] and in [6] was “inactive” throughout. For the same compound, the Potency entry in test [7] and in [8] was “inactive” each time.

For `CC(=O)Nc1nnc(S(N)(=O)=O)s1`, the Potency entry in [1], in [9], in [2], in [3], in test [4] and in test [5] was “inactive” in each case. Moreover, the Potency result in [6], in test [7] and in test [8] was “inactive” each time.

With `NC(=O)c1ccccc1O`, the Potency entry in test [1], in test [9], in test [2], in [3], in [4] and in [5] was “inactive” each time. Moreover, the Potency result in test [6], in [7] and in [8] was “inactive” in each case.

Consider `Cc1ccc(S(=O)(=O)NC(=O)NN2CCCCCC2)cc1`, for which the Potency result in [1], in test [9], in test [2], in [3], in [4] and in test [5] was “inactive” in each case. Also, the Potency result in [7] and in [8] was “inactive” throughout. In addition, the Potency result in test [6] is “inactive and 30.6 µM (active)”.

For the compound `Cn1cc[nH]c1=S`, the Potency result in test [1], in test [2], in test [3], in test [4], in test [5] and in test [6] was “inactive” throughout. Further, the Potency result in [7] and in test [8] was “inactive” throughout.

With `Cc1ccc(O)cc1`, the Potency result in test [1], in test [9], in test [2], in test [4], in test [7] and in [8] was “inactive” in each case.

On to `CC(O)CO` (stereo not given), for which the Potency result in test [1], in [2], in [3], in test [4], in test [5] and in test [6] was “inactive” in each case. The Potency entry in test [7] and in test [8] was “inactive” throughout.

Take `CC(C)(Oc1ccc(C2CC2(Cl)Cl)cc1)C(=O)O` (stereo not given): the Potency entry in test [1], in [9], in test [2], in test [3], in test [4] and in [5] was “inactive” throughout. In addition, the Potency result in [6], in [7] and in test [8] was “inactive” each time.

Take `O=C(O)CS`: the Potency result in test [1] is “inactive and 61.6 µM (active)”. Moreover, the Potency entry in test [9], in test [2], in [3], in [4], in test [5] and in test [6] was “inactive” throughout. Besides, the Potency result in [7] and in [8] was “inactive” in each case.

Consider `OC(Cn1cncn1)(Cn1cncn1)c1ccc(F)cc1F`, for which the Potency result in [1], in test [9], in [2], in [3], in test [4] and in [5] was “inactive” throughout. Besides, the Potency result in [6] and in test [7] was “inactive” throughout.
